Compounds without any hit were thinned out: in the full panel of roughly 83,000, 20% have a hit.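 Assay: single dose, 48 h. Readout: percent growth (0 = no net growth; negative = cell death). Active: <10.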 The source made the active and inactive calls.
Experiments:
Assay in all cases: NCI-60 one-dose screen, 48 h (100 = growth as untreated, 0 = no growth, -100 = all killed)
Conditions in all cases: 10 µM unless noted
RPMI-8226 leukemia = test system: RPMI-8226 leukemia
OVCAR-8 ovarian = test system: OVCAR-8 ovarian
OVCAR-5 ovarian = test system: OVCAR-5 ovarian
SK-OV-3 ovarian = test system: SK-OV-3 ovarian
IGROV1 ovarian = test system: IGROV1 ovarian
OVCAR-3 ovarian = test system: OVCAR-3 ovarian
HS 578T breast = test system: HS 578T breast
NCI/ADR-RES ovarian = test system: NCI/ADR-RES ovarian
T-47D breast = test system: T-47D breast
BT-549 breast = test system: BT-549 breast
MDA-MB-435 melanoma = test system: MDA-MB-435 melanoma
SW-620 colon = test system: SW-620 colon
MCF7 breast = test system: MCF7 breast
HCT-116 colon = test system: HCT-116 colon
HCC-2998 colon = test system: HCC-2998 colon
KM12 colon = test system: KM12 colon
OVCAR-4 ovarian = test system: OVCAR-4 ovarian

Measured: growth

COc1nccc2c(Sc3ccccc3)nc(N)nc12
inactive: RPMI-8226 leukemia 93.2% | OVCAR-8 ovarian 101% | OVCAR-5 ovarian 107% | SK-OV-3 ovarian 114% | IGROV1 ovarian 114% | OVCAR-3 ovarian 119% | HS 578T breast 113% | NCI/ADR-RES ovarian 106% | T-47D breast 107% | BT-549 breast 85.9% | MDA-MB-435 melanoma 110% | SW-620 colon 109% | MCF7 breast 91.9% | HCT-116 colon 97.6% | HCC-2998 colon 106% | KM12 colon 113%

c1ccc2oc(-c3cnc4nonc4n3)cc2c1
inactive: OVCAR-8 ovarian 93.6% | OVCAR-5 ovarian 104% | OVCAR-4 ovarian 106% | SK-OV-3 ovarian 84.8% | IGROV1 ovarian 87.2% | OVCAR-3 ovarian 108% | HS 578T breast 89.2% | NCI/ADR-RES ovarian 92.4% | T-47D breast 79.7% | BT-549 breast 95.8% | MDA-MB-435 melanoma 109% | SW-620 colon 94% | MCF7 breast 88.5% | HCT-116 colon 90.1% | HCC-2998 colon 120% | KM12 colon 112%

CCCCCCCCCCCC1=NC(C)(C)CN1C(C)C
active: HCC-2998 colon -58.5%
inactive: OVCAR-8 ovarian 58.7% | OVCAR-5 ovarian 74.6% | OVCAR-4 ovarian 50.7% | SK-OV-3 ovarian 75.9% | IGROV1 ovarian 32.5% | OVCAR-3 ovarian 48.3% | HS 578T breast 53.2% | NCI/ADR-RES ovarian 47.3% | T-47D breast 36.3% | BT-549 breast 77.9% | MDA-MB-435 melanoma 11.2% | SW-620 colon 47.8% | MCF7 breast 27.8% | HCT-116 colon 21.5% | KM12 colon 25.3%

COc1ccc(Nc2nc(N)nc3c(=O)[nH]ccc23)cc1
inactive: RPMI-8226 leukemia 97.3% | OVCAR-8 ovarian 107% | OVCAR-5 ovarian 107% | SK-OV-3 ovarian 107% | IGROV1 ovarian 87.5% | OVCAR-3 ovarian 113% | HS 578T breast 118% | NCI/ADR-RES ovarian 100% | T-47D breast 96.6% | BT-549 breast 102% | MDA-MB-435 melanoma 113% | SW-620 colon 99.5% | MCF7 breast 79.7% | HCT-116 colon 83.7% | HCC-2998 colon 107% | KM12 colon 104%

c1cn2cc(-c3ccc4ncn(C5CCCCC5)c4c3)nc(-c3ccc4c(c3)ncn4C3CCCCC3)c2n1
active: OVCAR-8 ovarian -24.1% | OVCAR-5 ovarian -24% | OVCAR-4 ovarian 2.84% | SK-OV-3 ovarian -71.9% | IGROV1 ovarian -41.9% | OVCAR-3 ovarian -85.2% | HS 578T breast 3.4% | NCI/ADR-RES ovarian 1.11% | T-47D breast -17.7% | BT-549 breast -48.9% | MDA-MB-435 melanoma -73% | SW-620 colon -3.82% | MCF7 breast -3.78% | HCT-116 colon -61.4% | HCC-2998 colon -93.4% | KM12 colon -61.1%

CCCCCCCCCCCC1=NC(C)(C)CN1CCO
inactive: OVCAR-8 ovarian 78.1% | OVCAR-5 ovarian 92% | OVCAR-4 ovarian 72.6% | SK-OV-3 ovarian 97% | IGROV1 ovarian 38.5% | OVCAR-3 ovarian 81% | HS 578T breast 59.3% | NCI/ADR-RES ovarian 90.3% | BT-549 breast 80.6% | SW-620 colon 23.1% | MCF7 breast 30.3% | HCT-116 colon 17.8% | KM12 colon 29.1%
active: MDA-MB-435 melanoma 8.66% | HCC-2998 colon -17.5%

CCOC(=O)c1cnc(SCC)nc1SC#N
inactive: OVCAR-8 ovarian 96.8% | OVCAR-5 ovarian 94% | SK-OV-3 ovarian 115% | IGROV1 ovarian 98.7% | OVCAR-3 ovarian 87.3% | HS 578T breast 121% | NCI/ADR-RES ovarian 100% | BT-549 breast 115% | MDA-MB-435 melanoma 77.5% | SW-620 colon 60% | MCF7 breast 87.7% | HCT-116 colon 64.2% | HCC-2998 colon 108% | KM12 colon 101%

FC(F)(F)c1cc(-c2nnc3n2N=C(Cl)CS3)cc(C(F)(F)F)c1
inactive: RPMI-8226 leukemia 95.6% | OVCAR-5 ovarian 114% | OVCAR-4 ovarian 123% | SK-OV-3 ovarian 99.9% | IGROV1 ovarian 114% | OVCAR-3 ovarian 116% | HS 578T breast 105% | NCI/ADR-RES ovarian 99.1% | T-47D breast 84.5% | BT-549 breast 88.4% | SW-620 colon 89.7% | MCF7 breast 94.3% | HCT-116 colon 90.5%

NNc1ccc(S(N)(=O)=O)cc1
inactive: RPMI-8226 leukemia 82.4% | OVCAR-5 ovarian 102% | OVCAR-4 ovarian 110% | SK-OV-3 ovarian 104% | IGROV1 ovarian 110% | OVCAR-3 ovarian 111% | HS 578T breast 110% | NCI/ADR-RES ovarian 94.2% | BT-549 breast 101% | MDA-MB-435 melanoma 104% | SW-620 colon 97.3% | MCF7 breast 98% | HCT-116 colon 90.7% | HCC-2998 colon 86.8%

Fc1ccc(-c2nc(-c3ccc(-c4nc5ccc(F)cc5[nH]4)cc3)no2)cc1
inactive: OVCAR-8 ovarian 86.5% | OVCAR-5 ovarian 94.7% | SK-OV-3 ovarian 39.8% | IGROV1 ovarian 74.3% | OVCAR-3 ovarian 94.3% | HS 578T breast 71.3% | NCI/ADR-RES ovarian 73.9% | T-47D breast 62.8% | BT-549 breast 60.1% | MDA-MB-435 melanoma 68.2% | SW-620 colon 64.7% | MCF7 breast 52.5% | HCT-116 colon 73% | HCC-2998 colon 82.2% | KM12 colon 60.5%

CN1C(=O)N(C)C2C1NN=c1s/c(=C\c3ccc(Br)cc3)c(=O)n12 (stereo not drawn)
active: OVCAR-3 ovarian 0.921% | MDA-MB-435 melanoma -50.4%
inactive: OVCAR-8 ovarian 33.7% | OVCAR-5 ovarian 56.8% | OVCAR-4 ovarian 61.6% | SK-OV-3 ovarian 29.5% | IGROV1 ovarian 48.1% | HS 578T breast 11.6% | NCI/ADR-RES ovarian 17% | T-47D breast 28.7% | BT-549 breast 50.8% | SW-620 colon 20% | MCF7 breast 13.4% | HCT-116 colon 25% | HCC-2998 colon 53% | KM12 colon 23.3%

O=S(=O)(Cc1ccc(Cl)cc1Cl)c1ccc(Cl)cc1
active: SK-OV-3 ovarian 9.24% | OVCAR-3 ovarian 1.54% | NCI/ADR-RES ovarian -8.57% | MDA-MB-435 melanoma -33.1%
inactive: OVCAR-8 ovarian 31.9% | OVCAR-5 ovarian 53.9% | OVCAR-4 ovarian 69.5% | IGROV1 ovarian 36.1% | HS 578T breast 63.3% | T-47D breast 47.5% | BT-549 breast 62.7% | SW-620 colon 37.5% | MCF7 breast 22.1% | HCC-2998 colon 31.7% | KM12 colon 33.6%

COC(=O)c1ccc2c(c1)nc(-c1cc3ccccc3[nH]c1=O)n2-c1cc(C(C)(C)C)[nH]n1
inactive: OVCAR-8 ovarian 54% | OVCAR-5 ovarian 96.6% | OVCAR-4 ovarian 86.7% | SK-OV-3 ovarian 105% | IGROV1 ovarian 44.7% | OVCAR-3 ovarian 94.5% | HS 578T breast 39.3% | T-47D breast 59.3% | BT-549 breast 54.6% | MDA-MB-435 melanoma 46.4% | SW-620 colon 61.8% | MCF7 breast 58.1% | HCT-116 colon 51.1% | KM12 colon 44.3%
active: NCI/ADR-RES ovarian 2.6% | HCC-2998 colon -10.1%

COc1cc2ccc(C(C)=O)cc2cc1OC
inactive: OVCAR-5 ovarian 92.3% | OVCAR-4 ovarian 120% | SK-OV-3 ovarian 95.6% | IGROV1 ovarian 106% | HS 578T breast 97.1% | NCI/ADR-RES ovarian 103% | T-47D breast 93.1% | BT-549 breast 90.8% | SW-620 colon 98.5% | MCF7 breast 97.9% | HCT-116 colon 103% | KM12 colon 105%

COc1cc(NC(=O)CSc2nc3ccc(Cl)cc3c(=O)n2-c2ccccc2)cc(OC)c1OC
inactive: OVCAR-8 ovarian 93.2% | OVCAR-5 ovarian 96.3% | OVCAR-4 ovarian 85.7% | SK-OV-3 ovarian 101% | IGROV1 ovarian 91.5% | OVCAR-3 ovarian 97% | HS 578T breast 81.5% | NCI/ADR-RES ovarian 90.8% | T-47D breast 85.4% | BT-549 breast 78.9% | MDA-MB-435 melanoma 101% | SW-620 colon 101% | MCF7 breast 99.1% | HCT-116 colon 92.5% | HCC-2998 colon 106% | KM12 colon 100%

O=C(Nc1cccc(-n2ccc3c(NC(=O)c4ccccc4)nccc32)c1)c1ccc(Cl)c(Cl)c1
inactive: SK-OV-3 ovarian 18.7%
active: RPMI-8226 leukemia -51.3% | OVCAR-5 ovarian -36.4% | OVCAR-4 ovarian -88.7% | IGROV1 ovarian -52.1% | OVCAR-3 ovarian -81.3% | NCI/ADR-RES ovarian -28.1% | T-47D breast -55.4% | BT-549 breast -75.7% | MDA-MB-435 melanoma -78.1% | SW-620 colon -80.3% | MCF7 breast -83.6% | HCT-116 colon -97.6% | HCC-2998 colon -90.9% | KM12 colon -75.2%

O=C(O)c1cc2cc(OCc3ccccc3)ccc2[nH]1
inactive: RPMI-8226 leukemia 94.3% | OVCAR-8 ovarian 87.9% | OVCAR-5 ovarian 109% | SK-OV-3 ovarian 94.7% | IGROV1 ovarian 110% | OVCAR-3 ovarian 102% | HS 578T breast 97.1% | NCI/ADR-RES ovarian 109% | T-47D breast 101% | BT-549 breast 84.9% | MDA-MB-435 melanoma 111% | SW-620 colon 102% | MCF7 breast 62.4% | HCT-116 colon 100% | HCC-2998 colon 104% | KM12 colon 96.8%

Clc1cc2nc(-c3ccccc3)c(-c3ccccc3)nc2cc1Cl
inactive: OVCAR-8 ovarian 112% | OVCAR-5 ovarian 98.6% | OVCAR-4 ovarian 86.9% | SK-OV-3 ovarian 89.3% | IGROV1 ovarian 65.6% | HS 578T breast 93.7% | NCI/ADR-RES ovarian 98.5% | T-47D breast 76.6% | BT-549 breast 118% | MDA-MB-435 melanoma 108% | SW-620 colon 89.7% | MCF7 breast 78.1% | HCT-116 colon 84.8% | HCC-2998 colon 94.1% | KM12 colon 92%

NC(=O)N/N=C\c1ccc([N+](=O)[O-])o1
inactive: RPMI-8226 leukemia 86% | OVCAR-8 ovarian 97.6% | OVCAR-5 ovarian 103% | SK-OV-3 ovarian 114% | IGROV1 ovarian 105% | OVCAR-3 ovarian 109% | HS 578T breast 79.2% | NCI/ADR-RES ovarian 95.1% | T-47D breast 101% | BT-549 breast 106% | MDA-MB-435 melanoma 102% | SW-620 colon 96.9% | MCF7 breast 94.6% | HCT-116 colon 109% | HCC-2998 colon 104% | KM12 colon 98.1%

From PubChem BioAssay (NCI)
